From PubChem BioAssay AID1159580 (chemical genetic matrix, 2015)
The campaign covered roughly 5,500 compounds. About 2,000 (36%) were called active. Inconclusive results (about 18%) are left out. Rule as the data show it: active = normalized growth mostly below about 0.91 (no sharp cut-off); inconclusive = no clear call, values can overlap the other calls; inactive = mostly above about 0.92. Some of the results follow.

Test: chemical genetic growth profiling, strain panel (AID 1159580);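 also: tested at 20 µM; growth read once vehicle control cultures reached saturation at 30 °C; 1 = growth at the plate median or of vehicle wells; lower values mean less growth of the strain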
Conditions: growth OD

Measured: normalized growth

OCC(O)Cc1ccc2c(c1)OCO2 (centres undefined)
inactive: S. cerevisiae deletion strains, locus YJR043C, strain POL32, stronger effect = lower value 0.995 | S. cerevisiae deletion strains, locus YJR075W, strain HOC1, stronger effect = lower value 0.984 | S. cerevisiae deletion strains, locus YKL009W, strain mrt4, stronger effect = lower value 1 | S. cerevisiae deletion strains, locus YKL068W, stronger effect = lower value 1 | S. cerevisiae deletion strains, locus YKL085W, strain MDH1 (second series), stronger effect = lower value 1.03 | S. cerevisiae deletion strains, locus YKL085W, strain MDH1, stronger effect = lower value 1.03 | S. cerevisiae deletion strains, locus YKL160W, strain elf1, stronger effect = lower value 1 | S. cerevisiae deletion strains, locus YKL190W, strain CNB1, stronger effect = lower value 1.02 | S. cerevisiae deletion strains, locus YKR001C, strain vps1, stronger effect = lower value 0.999 | S. cerevisiae deletion strains, locus YKR026C, strain gcn3, stronger effect = lower value 0.989 | S. cerevisiae deletion strains, locus YKR091W, strain srl3, stronger effect = lower value 1 | S. cerevisiae deletion strains, locus YLL001W, strain dnm1, stronger effect = lower value 1 | S. cerevisiae deletion strains, locus YLL026W, stronger effect = lower value 0.997 | S. cerevisiae deletion strains, locus YLL041C, strain sdh2, stronger effect = lower value 0.994 | S. cerevisiae deletion strains, locus YLR027C, strain aat2, stronger effect = lower value 0.976 | S. cerevisiae deletion strains, locus YLR039C, strain RIC1, stronger effect = lower value 1.03 | S. cerevisiae deletion strains, locus YLR058C, strain SHM2, stronger effect = lower value 1.02 | S. cerevisiae deletion strains, locus YLR102C, strain apc9, stronger effect = lower value 1 | S. cerevisiae deletion strains, locus YLR221C, strain rsa3, stronger effect = lower value 0.997 | S. cerevisiae deletion strains, locus YLR258W, strain gsy2, stronger effect = lower value 1.01 | S. cerevisiae deletion strains, locus YLR262C, strain YPT6 (second series), stronger effect = lower value 1.01 | S. cerevisiae deletion strains, locus YLR262C, strain YPT6, stronger effect = lower value 1.06 | S. cerevisiae deletion strains, locus YLR268W, strain sec22, stronger effect = lower value 1 | S. cerevisiae deletion strains, locus YLR320W, strain mms22, stronger effect = lower value 0.983 | S. cerevisiae deletion strains, locus YLR330W, strain CHS5, stronger effect = lower value 1.01 | S. cerevisiae deletion strains, locus YLR342W, strain FKS1 (second series), stronger effect = lower value 0.99 | S. cerevisiae deletion strains, locus YLR342W, strain FKS1, stronger effect = lower value 0.992 | S. cerevisiae deletion strains, locus YLR357W, strain rsc2, stronger effect = lower value 0.973 | S. cerevisiae deletion strains, locus YLR370C, strain arc18, stronger effect = lower value 1 | S. cerevisiae deletion strains, locus YLR371W, strain rom2, stronger effect = lower value 0.989 | S. cerevisiae deletion strains, locus YLR384C, strain iki3, stronger effect = lower value 0.992 | S. cerevisiae deletion strains, locus YLR418C, strain cdc73, stronger effect = lower value 1.02 | S. cerevisiae deletion strains, locus YML016C, strain PPZ1, stronger effect = lower value 1.01 | S. cerevisiae deletion strains, locus YML032C, strain rad52, stronger effect = lower value 0.989 | S. cerevisiae deletion strains, locus YML120C, strain ndi1, stronger effect = lower value 0.995 | S. cerevisiae deletion strains, locus YML124C, strain tub3, stronger effect = lower value 0.996 | S. cerevisiae deletion strains, locus YMR058W, strain fet3, stronger effect = lower value 1.01 | S. cerevisiae deletion strains, locus YMR078C, strain ctf18, stronger effect = lower value 0.99 | S. cerevisiae deletion strains, locus YMR125W, strain sto1, stronger effect = lower value 0.997 | S. cerevisiae deletion strains, locus YMR129W, stronger effect = lower value 0.994 | S. cerevisiae deletion strains, locus YMR205C, strain PFK2, stronger effect = lower value 0.981 | S. cerevisiae deletion strains, locus YMR223W, strain ubp8, stronger effect = lower value 0.987 | S. cerevisiae deletion strains, locus YMR231W, strain pep5, stronger effect = lower value 0.996 | S. cerevisiae deletion strains, locus YMR263W, strain SAP30, stronger effect = lower value 1.03 | S. cerevisiae deletion strains, locus YMR307W, strain GAS1, stronger effect = lower value 0.956 | S. cerevisiae deletion strains, locus YNL067W, strain RPL9B, stronger effect = lower value 1.03 | S. cerevisiae deletion strains, locus YNL071W, strain lat1, stronger effect = lower value 1.01 | S. cerevisiae deletion strains, locus YNL128W, strain TEP1, stronger effect = lower value 1.02 | S. cerevisiae deletion strains, locus YNL153C, strain GIM3, stronger effect = lower value 1.03 | S. cerevisiae deletion strains, locus YNL209W, strain ssb2, stronger effect = lower value 1.02 | S. cerevisiae deletion strains, locus YNL233W, strain BNI4, stronger effect = lower value 1.04 | S. cerevisiae deletion strains, locus YNL248C, strain rpa49, stronger effect = lower value 0.979 | S. cerevisiae deletion strains, locus YNL250W, strain rad50, stronger effect = lower value 1.01 | S. cerevisiae deletion strains, locus YNL271C, strain bni1, stronger effect = lower value 0.996 | S. cerevisiae deletion strains, locus YNL298W, strain CLA4, stronger effect = lower value 1.01 | S. cerevisiae deletion strains, locus YNL307C, strain MCK1, stronger effect = lower value 0.999 | S. cerevisiae deletion strains, locus YNL322C, strain KRE1 (second series), stronger effect = lower value 1 | S. cerevisiae deletion strains, locus YNL322C, strain KRE1, stronger effect = lower value 1.01 | S. cerevisiae deletion strains, locus YNR049C, strain mso1, stronger effect = lower value 0.989 | S. cerevisiae deletion strains, locus YNR052C, strain pop2, stronger effect = lower value 0.989 | S. cerevisiae deletion strains, locus YOL006C, strain TOP1, stronger effect = lower value 1.07 | S. cerevisiae deletion strains, locus YOL012C, strain htz1 0.853 | S. cerevisiae deletion strains, locus YOL147C, strain pex11, stronger effect = lower value 1 | S. cerevisiae deletion strains, locus YOR001W, strain rrp6, stronger effect = lower value 0.985 | S. cerevisiae deletion strains, locus YOR061W, strain CKA2, stronger effect = lower value 1.02 | S. cerevisiae deletion strains, locus YOR069W, strain VPS5, stronger effect = lower value 1 | S. cerevisiae deletion strains, locus YOR070C, strain gyp1, stronger effect = lower value 1 | S. cerevisiae deletion strains, locus YOR080W, strain dia2, stronger effect = lower value 0.988 | S. cerevisiae deletion strains, locus YOR083W, strain WHI5, stronger effect = lower value 1 | S. cerevisiae deletion strains, locus YOR106W, strain vam3, stronger effect = lower value 1.03 | S. cerevisiae deletion strains, locus YOR136W, strain idh2, stronger effect = lower value 0.993 | S. cerevisiae deletion strains, locus YOR144C, strain elg1, stronger effect = lower value 0.997 | S. cerevisiae deletion strains, locus YOR184W, strain ser1, stronger effect = lower value 0.99 | S. cerevisiae deletion strains, locus YOR265W, strain rbl2, stronger effect = lower value 1 | S. cerevisiae deletion strains, locus YOR270C, strain vph1, stronger effect = lower value 1.03 | S. cerevisiae deletion strains, locus YOR290C, strain snf2, stronger effect = lower value 1.01 | S. cerevisiae deletion strains, locus YOR316C, strain cot1, stronger effect = lower value 0.997 | S. cerevisiae deletion strains, locus YPL051W, strain arl3, stronger effect = lower value 1 | S. cerevisiae deletion strains, locus YPL055C, strain LGE1, stronger effect = lower value 1.06 | S. cerevisiae deletion strains, locus YPL078C, strain atp4, stronger effect = lower value 1.02 | S. cerevisiae deletion strains, locus YPL106C, strain sse1, stronger effect = lower value 0.979 | S. cerevisiae deletion strains, locus YPL240C, strain hsp82, stronger effect = lower value 1 | S. cerevisiae deletion strains, locus YPL241C, strain CIN2, stronger effect = lower value 1.01 | S. cerevisiae deletion strains, locus YPR119W, strain clb2, stronger effect = lower value 0.995 | S. cerevisiae deletion strains, locus YPR141C, strain kar3, stronger effect = lower value 0.997 | S. cerevisiae deletion strains, locus YPR163C, strain tif3, stronger effect = lower value 0.992 | S. cerevisiae deletion strains, locus YPR167C, strain met16, stronger effect = lower value 0.996 | S. cerevisiae deletion strains, strain wtn01, stronger effect = lower value 0.997 | S. cerevisiae strains, strain wild type, stronger effect = lower value 1.01
